Source: PubChem BioAssay AID588332 (National Center for Advancing Translational Sciences (NCATS), 2011)
Values without a mark were called inactive. The call rests on the fitted dose curve; in most records, active means well fitted curve in the direction sought with a large enough effect; inactive means no such curve, though single readings can be large or run the other way.

Biological target: ATP-dependent 6-phosphofructokinase (Geobacillus stearothermophilus) (UniProt P00512)
Assay: Confirmatory Assay to Find Inhibitors of T. brucei phosphofructokinase: Counter Screen against Bacillus PFK
Conditions: B. stearothermophilus PFK, ADP-Glo luminescence, 45 min; series mostly up to 57.5 µM; inhibition: at the top concentration
Text: Various species of the protozoan family Trypanosomatidae are responsible for a range of serious human diseases in tropical and subtropical areas of the world. […] Many of the disorders caused by trypanosomatids are fatal if left untreated, but most currently used drugs are inefficient and toxic. […] Oxidative metabolism involving the mitochondrial tricarboxylic acid cycle and oxidative phosphorylation are repressed in these parasites, and recent RNA interference (RNAi) experiments have shown that even partial depletion of certain individual glycolytic enzymes can lead to the death of cultured parasites. One such glycolytic enzyme, phosphofructokinase (PFK), catalyzes the formation of fructose-1,6-bisphosphate (F1,6BP) and ADP from fructose-6-phosphate (F6P) and ATP, and in many metabolic circumstances makes an important contribution to the control of flux through the glycolytic pathway. As a specific glycolytic target, PFK is particularly attractive as it catalyzes the first irreversible step in glycolysis, and structural and kinetic studies have shown very substantial and essential differences from corresponding host enzymes, allowing for the discovery of parasite-selective inhibitors. A luminescent biochemical assay was performed that used luciferase-based nucleotide detection (ADP-Glo, Promega) to examine the effect of identified actives against a bacterial isoform of PFK, namely Bacillus stearothermophilus, for target specificity. The assay is identical in concept to the T. brucei PFK qHTS assay, but instead uses the B. stearothermophilus isoform of PFK (Sigma, St. Louis, MO) and ATP/F6P at bacterial isoform-specific Km concentrations. NIH Chemical Genomics Center [NCGC] NIH Molecular Libraries Probe Centers Network [MLPCN] MLPCN Grant: MH092153-01 Assay Submitter (PI): Malcom Walkinshaw, University of Edinburgh
Substrate buffer was dispensed into white, solid 1536-well plates at 3 uL/well in 0.1M triethanolamine (TEA) buffer, pH 8.0, containing final concentrations of 5 mM MgCl2, 0.01% Tween20, 0.6 mM fructose-6-phosphate (F6P) and 0.1 mM ATP. Then, 23 nl of compounds or DMSO were delivered to each well using a pin tool. One uL of B. stearothermophilus PFK (0.1 M TEA, 0.01% Tween20, 0.1% bovine serum albumin (BSA) and 10 nM PFK, final concentrations) was then dispensed, and plates were incubated at room temperature for 45 min. The luminescent detection reagent, ADP-Glo (Promega), was then added in two steps: the first reagent, ADP-Glo (which converts remaining uncatalyzed ATP), was added at 2.5 uL/well and incubated for ten minutes at room temperature, and the second component, Kinase Detection reagent (which converts ADP to ATP as a substrate for luciferase-based luminescence), was added immediately after at 5uL/well, followed by one final ten minute room temperature incubation. The plates were measured on a ViewLux plate reader for luminescent signal using a clear filter with a one second exposure. The %Activity was determined from the corrected luminescence values. 1x (1.25nM) and 0x PFK enzyme controls (untreated) were included to normalize %Activity of identified inhibitors; 0x enzyme values corresponded to 100%Activity (full inhibition), while 1x PFK enzyme values were used to normalize 0% Activity (no inhibition).

Structure (SMILES) | inhibition [%]
O=C(Cc1ccc(Cl)c(Cl)c1)Nc1ccc(S(=O)(=O)Nc2cccc(C(=O)O)c2)cc1 | 11.7
O=C(Cc1ccc(Cl)c(Cl)c1)Nc1ccc(S(=O)(=O)Nc2cccc(O)c2)cc1 | 5.79
Cc1cc(NS(=O)(=O)c2ccc(NC(=O)Cc3ccc(Cl)c(Cl)c3)cc2)n(C)n1 | 9.44
O=C(Cc1ccc(Cl)c(Cl)c1)Nc1ccc(S(=O)(=O)Nc2ccn[nH]2)cc1 | 12.7
Cc1cc(NS(=O)(=O)CCNC(=O)Cc2ccc(Cl)c(Cl)c2)no1 | 6.94
O=C(Cc1ccc(Cl)c(Cl)c1)Nc1ccc(S(=O)(=O)O)cc1 | 13.4
Cc1cc(NS(=O)(=O)c2ccc(NC(=O)Cc3ccc(Cl)c(Cl)c3)cc2)on1 | 11.4
Cc1cc(NS(=O)(=O)c2ccc(NC(=O)Cc3ccc4ccccc4c3)cc2)no1 | 5.31
Cc1cc(NS(=O)(=O)c2ccc(NC(=O)Cc3ccc(Cl)c(Cl)c3)cc2)no1 | -2.25
Cc1cc(NS(=O)(=O)c2ccc(NC(=O)Cc3cccc(Cl)c3)cc2)no1 | 5.01
Cc1cc(NS(=O)(=O)c2ccc(NC(=O)Cc3ccc(Cl)c(F)c3)cc2)no1 | 7.83
Cc1cc(NS(=O)(=O)c2ccc(NC(=O)Cc3ccc(Cl)c(C(F)(F)F)c3)cc2)no1 | 6.45
CN(C)c1cccc(NS(=O)(=O)c2ccc(NC(=O)Cc3ccc(Cl)c(Cl)c3)cc2)c1 | 10
O=C(Cc1ccc(Cl)c(Cl)c1)Nc1ccc(S(=O)(=O)Nc2ccon2)cc1 | 7.77
Cc1cc(NS(=O)(=O)c2ccc(NS(=O)(=O)Cc3ccc(Cl)c(Cl)c3)cc2)no1 | 10.1
Cc1cc(NS(=O)(=O)c2ccc(NC(=O)Cc3ccc(Cl)cc3)cc2)no1 | 7.74
Cc1cc(NS(=O)(=O)Cc2ccc(NC(=O)Cc3ccc(Cl)c(Cl)c3)cc2)no1 | 12.5
COc1ccc(CC(=O)Nc2ccc(S(=O)(=O)Nc3cc(C)on3)cc2)cc1C | 5.25
CCOC(=O)c1cccc(NS(=O)(=O)c2ccc(NC(=O)Cc3ccc(Cl)c(Cl)c3)cc2)c1 | 11.7
Cc1cc(NS(=O)(=O)c2ccc(NC(=O)Cc3ccc(Cl)cc3Cl)cc2)no1 | 7.84

Structure (SMILES) | inhibition [%]
Cc1cc(NS(=O)(=O)c2ccc(N(C)C(=O)Cc3ccc(Cl)c(Cl)c3)cc2)no1 | 2.87
Cc1cc(NS(=O)(=O)c2cccc(NC(=O)Cc3ccc(Cl)c(Cl)c3)c2)no1 | 6.88
O=C(Cc1ccc(Cl)c(Cl)c1)Nc1ccc(S(=O)(=O)Nc2cncnc2)cc1 | 8.9
Cc1cc(NS(=O)(=O)c2ccc(C(=O)NCc3ccc(Cl)c(Cl)c3)cc2)no1 | 12.6
Cc1cc(NS(=O)(=O)c2ccc(NC(=O)CCc3ccc(Cl)c(Cl)c3)cc2)no1 | 7.06
Cc1cc(N[S+](=O)([O-])c2ccc3cc(NC(=O)Cc4ccc(Cl)c(Cl)c4)ccc3c2)no1 | 1.3
O=C(Cc1ccc(Cl)c(Cl)c1)Nc1ccc(S(=O)(=O)Nc2ccc(C(=O)O)cc2)cc1 | 3.89
Cc1cc(NS(=O)(=O)c2ccc(NC(=O)c3ccc(Cl)c(Cl)c3)cc2)no1 | 4.5
O=C(Cc1ccc(Cl)c(Cl)c1)Nc1ccc(S(=O)(=O)Nc2ccccc2)cc1 | 9.48
Cc1cc(NS(=O)(=O)c2ccc(NC(=O)Cc3ccc(C)c(F)c3)cc2)no1 | 7.42
Cc1cc(NS(=O)(=O)c2ccc(NC(=O)Cc3ccc(C)c(C)c3)cc2)no1 | 1.26
Cc1cc(NS(=O)(=O)C2CCN(C(=O)Cc3ccc(Cl)c(Cl)c3)CC2)no1 | 5.05
Cc1cc(NC(=O)c2ccc(NC(=O)Cc3ccc(Cl)c(Cl)c3)cc2)no1 | 9.14
COc1ccc(CC(=O)Nc2ccc(S(=O)(=O)Nc3cc(C)on3)cc2)cc1OC | 8.18
Cc1cc(N[S+](=O)([O-])c2ccc(NC(=O)Cc3ccc(Cl)nc3)cc2)no1 | 7.09
Cc1cc(NS(=O)(=O)c2ccc(NC(=O)Cc3ccccc3)cc2)no1 | 1.27
Cc1cc(NC(=O)c2csc(NC(=O)Cc3ccc(Cl)c(Cl)c3)n2)no1 | 10.4
Cc1cc(NS(=O)(=O)c2ccc(NC(=O)C(C)(C)c3ccc(Cl)c(Cl)c3)cc2)no1 | 8.27
Cc1cc(NS(=O)(=O)c2ccc(NCCc3ccc(Cl)c(Cl)c3)cc2)no1 | 6.15
Cc1cc(N(C)S(=O)(=O)c2ccc(NC(=O)Cc3ccc(Cl)c(Cl)c3)cc2)no1 | 7.13
